In PubChem BioAssay (EPA / NIEHS):
Calls of active or inactive are those of the source. The calls were made as follows: active = hit-call score of the fitted dose curve at least 0.9, where 1 is the maximum; inactive = score below 0.9.

Columns and labels:
Conditions in all cases: mRNA level, 48 h; actives raise or lower the signal
[1] = read-out: CYP2C9 (gene 1559); experiment: LTEA_HepaRG_CYP2C9: Life Technologies and Expression Analysis (LTEA) Assay for CYP2C9 using HepaRG (AID 2283484)
Method in brief: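 HepaRG, 48 h dosing, 8-pt half-log series, top 100 uM, 0.5% DMSO vehicle. Read-out: CYP2C9 transcript by TaqMan qRT-PCR, housekeeping-normalized (ACTB/GAPDH/POLR2A). Gain or loss fitted vs DMSO baseline.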

[2] = read-out: CYP2E1 (gene 1571); experiment: LTEA_HepaRG_CYP2E1: Life Technologies and Expression Analysis (LTEA) Assay for CYP2E1 using HepaRG (AID 2283485)
Method in brief: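 Readout is qRT-PCR of CYP2E1 mRNA, normalized to three housekeeping genes and fitted bidirectionally against 0.5% DMSO. HepaRG cells were dosed 48 h at eight concentrations, highest 100 uM with half-log dilutions.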

[3] = read-out: CYP4A11 (gene 1579); experiment: LTEA_HepaRG_CYP4A11: Life Technologies and Expression Analysis (LTEA) Assay for CYP4A11 using HepaRG (AID 2283486)
Method in brief: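 Differentiated HepaRG cells, 48 h after plating, exposed in duplicate for 48 h to 8 half-log concentrations up to 100 uM in 0.5% DMSO in serum-free induction medium. CYP4A11 mRNA measured by TaqMan qRT-PCR, normalized to ACTB, GAPDH and POLR2A.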

[4] = read-out: DNA damage-inducible transcript 3 (DDIT3), DDIT3 (gene 1649); experiment: LTEA_HepaRG_DDIT3: Life Technologies and Expression Analysis (LTEA) Assay for DNA damage-inducible transcript 3 (DDIT3) using HepaRG (AID 2283488)
Method in brief: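 Cells are human HepaRG liver cells treated for 48 h with eight half-log concentrations up to 100 uM in 0.5% DMSO. Transcript levels come from qRT-PCR normalized to three housekeeping genes, with activity fitted in both directions relative to vehicle.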

[5] = read-out: Pro-epidermal growth factor (Homo sapiens) (UniProt P01133); experiment: LTEA_HepaRG_EGF: Life Technologies and Expression Analysis (LTEA) Assay for Epidermal growth factor (EGF) using HepaRG (AID 2283489)
Method in brief: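 HepaRG cells (~100,000/well, 48 h pre-culture) exposed in duplicate for 48 h in serum-free induction medium to 8 half-log concentrations up to 100 uM in 0.5% DMSO. EGF mRNA by qRT-PCR, normalized to ACTB/GAPDH/POLR2A; bidirectional fit versus DMSO.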

[6] = read-out: Early growth response protein 1 (EGR1) transcription factor, EGR1 (gene 1958); experiment: LTEA_HepaRG_EGR1: Life Technologies and Expression Analysis (LTEA) Assay for Early growth response protein 1 (EGR1) transcription factor using HepaRG (AID 2283490)
Method in brief: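 HepaRG, 48 h exposure, 8-pt half-log series from 100 uM, 0.5% DMSO vehicle; EGR1 transcript by TaqMan qRT-PCR (Fluidigm array), housekeeping-normalized; bidirectional fit relative to DMSO baseline.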

[7] = read-out: Ezrin (EZR), EZR (gene 7430); experiment: LTEA_HepaRG_EZR: Life Technologies and Expression Analysis (LTEA) Assay for Ezrin (EZR) using HepaRG (AID 2283491)
Method in brief: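 Read-out is EZR transcript level by qRT-PCR, normalized to three housekeeping genes and fitted bidirectionally against the DMSO control. Human HepaRG cells received test chemicals for 48 h at eight half-log concentrations up to 100 uM in 0.5% DMSO.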

[8] = read-out: Cytochrome P450 3A7 (Homo sapiens) (UniProt P24462); experiment: LTEA_HepaRG_CYP3A7: Life Technologies and Expression Analysis (LTEA) Assay for CYP3A7 using HepaRG (AID 2283492)
Method in brief: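 Differentiated HepaRG cells in serum-free induction medium exposed 48 h in duplicate to 8-point half-log series from 100 uM top in 0.5% DMSO. CYP3A7 mRNA by qRT-PCR, normalized to ACTB/GAPDH/POLR2A, bidirectional fit versus DMSO.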

[9] = read-out: CYP3A5 (gene 1577); experiment: LTEA_HepaRG_CYP3A5: Life Technologies and Expression Analysis (LTEA) Assay for CYP3A5 using HepaRG (AID 2283493)
Method in brief: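 Human HepaRG hepatic cells receive 48 h chemical treatment at eight concentrations (half-log steps from 100 uM) in 0.5% DMSO. Expression of CYP3A5 is quantified by Fluidigm qRT-PCR and normalized to three reference genes.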

[10] = read-out: Fatty Acid-Binding Protein 1 (FABP1), FABP1 (gene 2168); experiment: LTEA_HepaRG_FABP1: Life Technologies and Expression Analysis (LTEA) Assay for Fatty Acid-Binding Protein 1 (FABP1) using HepaRG (AID 2283494)
Method in brief: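 qRT-PCR readout of FABP1 transcript (normalized to three housekeeping genes) after 48 h chemical exposure of HepaRG cells; eight concentrations, half-log steps, max 100 uM, 0.5% DMSO vehicle; gain or loss fitted relative to DMSO baseline.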

[11] = read-out: Cytochrome P450 4A22 (Homo sapiens) (UniProt Q5TCH4); experiment: LTEA_HepaRG_CYP4A22: Life Technologies and Expression Analysis (LTEA) Assay for Cytochrome P450 4A22 (CYP4A22) using HepaRG (AID 2283495)
Method in brief: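 Differentiated HepaRG cells in serum-free induction medium exposed 48 h in duplicate to eight half-log concentrations up to 100 uM in 0.5% DMSO. CYP4A22 mRNA quantified by TaqMan qRT-PCR, normalized to ACTB, GAPDH and POLR2A; bidirectional fit versus DMSO.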

[12] = read-out: Cytochrome P450 7A1 (Homo sapiens) (UniProt P22680); experiment: LTEA_HepaRG_CYP7A1: Life Technologies and Expression Analysis (LTEA) Assay for Cytochrome P450 7A1 (CYP7A1) using HepaRG (AID 2283496)
Method in brief: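 HepaRG, 48 h exposure, 8-pt half-log series from 100 uM, 0.5% DMSO vehicle, duplicates. Readout: TaqMan qRT-PCR mRNA vs three housekeeping genes; bidirectional curve fit against DMSO baseline.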

[13] = read-out: Glutathione S-Transferase (GSTA2), GSTA2 (gene 2939); experiment: LTEA_HepaRG_GSTA2: Life Technologies and Expression Analysis (LTEA) Assay for Glutathione S-Transferase (GSTA2) using HepaRG (AID 2283497)
Method in brief: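 qRT-PCR readout of GSTA2 transcript, normalized to three housekeeping genes, fitted bidirectionally against 0.5% DMSO baseline. Differentiated HepaRG cells received compound for 48 h at 8 concentrations (top 100 uM, half-log steps).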

[14] = read-out: Glutamate-cysteine ligase catalytic (GCLC), GCLC (gene 2729); experiment: LTEA_HepaRG_GCLC: Life Technologies and Expression Analysis (LTEA) Assay for Glutamate-cysteine ligase catalytic (GCLC) using HepaRG (AID 2283498)
Method in brief: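 HepaRG, 48 h exposure, 8-pt half-log series from 100 uM, 0.5% DMSO vehicle; TaqMan qRT-PCR for GCLC mRNA, housekeeping-normalized; bidirectional curve fit vs DMSO baseline.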

[15] = read-out: growth arrest and DNA damage 45 (GADD45G), GADD45G (gene 10912); experiment: LTEA_HepaRG_GADD45G: Life Technologies and Expression Analysis (LTEA) Assay for growth arrest and DNA damage 45 (GADD45G) using HepaRG (AID 2283499)
Method in brief: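 Differentiated human HepaRG cells, 48 h post-plating, exposed 48 h in serum-free induction medium to 8 half-log concentrations (top 100 uM, 0.5% DMSO) in duplicate. GADD45G mRNA measured by Fluidigm TaqMan qRT-PCR, normalized to ACTB, GAPDH, POLR2A; bidirectional fit versus DMSO.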

[16] = read-out: Glutamate-cysteine ligase regulatory (GCLM), GCLM (gene 2730); experiment: LTEA_HepaRG_GCLM: Life Technologies and Expression Analysis (LTEA) Assay for Glutamate-cysteine ligase regulatory (GCLM) using HepaRG (AID 2283500)
Method in brief: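 Endpoint is GCLM transcript level by qRT-PCR, normalized to three housekeeping genes, after 48 h chemical exposure of human HepaRG cells (0.5% DMSO vehicle, top 100 uM, half-log dilutions). Fitting was bidirectional relative to DMSO.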

[17] = read-out: Glutathione S-transferase M3 (GSTM3), GSTM3 (gene 2947); experiment: LTEA_HepaRG_GSTM3: Life Technologies and Expression Analysis (LTEA) Assay for Glutathione S-transferase M3 (GSTM3) using HepaRG (AID 2283501)
Method in brief: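 Differentiated human HepaRG cells were exposed in duplicate for 48 h in serum-free induction medium, 8 points from 100 uM top in half-log steps, 0.5% DMSO. GSTM3 mRNA was measured by TaqMan qRT-PCR, normalized to ACTB, GAPDH and POLR2A; bidirectional fit versus DMSO.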

[18] = read-out: Heat shock 70 kDa protein 1 (HSPA1A), gene 3303; experiment: LTEA_HepaRG_HSPA1A: Life Technologies and Expression Analysis (LTEA) Assay for Heat shock 70 kDa protein 1 (HSPA1A) using HepaRG (AID 2283502)
Method in brief: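 Cells were plated and cultured for 48 h, then switched to serum-free induction medium. Chemicals were added at eight half-log concentrations up to 100 uM for 48 h. RNA was then isolated and HSPA1A measured by qRT-PCR with bidirectional curve fitting against DMSO.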

[19] = read-out: Hypoxia-inducible factor 1-alpha (Homo sapiens) (UniProt Q16665); experiment: LTEA_HepaRG_HIF1A: Life Technologies and Expression Analysis (LTEA) Assay for Hypoxia-inducible factor 1 (HIF1A) Trancription factor using HepaRG (AID 2283503)
Method in brief: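 HIF1A transcript level read by qRT-PCR (ACTB, GAPDH, POLR2A normalization) after 48 h chemical exposure of HepaRG cultures. Eight half-log concentrations, top 100 uM, 0.5% DMSO vehicle, duplicates; bidirectional curve fit against DMSO baseline.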

[20] = read-out: Cytochrome P450 3A4 (Homo sapiens) (UniProt P08684); experiment: LTEA_HepaRG_CYP3A4: Life Technologies and Expression Analysis (LTEA) Assay for CYP3A4 using HepaRG (AID 2283487)
Method in brief: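 HepaRG, 48 h exposure, 8-pt CRC from 100 uM (half-log), 0.5% DMSO, duplicates; serum-free induction medium. Readout: CYP3A4 mRNA, qRT-PCR, ACTB/GAPDH/POLR2A normalization. Bidirectional fit vs DMSO.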

Measured: AC50

Sequence of Hypoxia-inducible factor 1-alpha (Homo sapiens) (Q16665 whole entry, looked up): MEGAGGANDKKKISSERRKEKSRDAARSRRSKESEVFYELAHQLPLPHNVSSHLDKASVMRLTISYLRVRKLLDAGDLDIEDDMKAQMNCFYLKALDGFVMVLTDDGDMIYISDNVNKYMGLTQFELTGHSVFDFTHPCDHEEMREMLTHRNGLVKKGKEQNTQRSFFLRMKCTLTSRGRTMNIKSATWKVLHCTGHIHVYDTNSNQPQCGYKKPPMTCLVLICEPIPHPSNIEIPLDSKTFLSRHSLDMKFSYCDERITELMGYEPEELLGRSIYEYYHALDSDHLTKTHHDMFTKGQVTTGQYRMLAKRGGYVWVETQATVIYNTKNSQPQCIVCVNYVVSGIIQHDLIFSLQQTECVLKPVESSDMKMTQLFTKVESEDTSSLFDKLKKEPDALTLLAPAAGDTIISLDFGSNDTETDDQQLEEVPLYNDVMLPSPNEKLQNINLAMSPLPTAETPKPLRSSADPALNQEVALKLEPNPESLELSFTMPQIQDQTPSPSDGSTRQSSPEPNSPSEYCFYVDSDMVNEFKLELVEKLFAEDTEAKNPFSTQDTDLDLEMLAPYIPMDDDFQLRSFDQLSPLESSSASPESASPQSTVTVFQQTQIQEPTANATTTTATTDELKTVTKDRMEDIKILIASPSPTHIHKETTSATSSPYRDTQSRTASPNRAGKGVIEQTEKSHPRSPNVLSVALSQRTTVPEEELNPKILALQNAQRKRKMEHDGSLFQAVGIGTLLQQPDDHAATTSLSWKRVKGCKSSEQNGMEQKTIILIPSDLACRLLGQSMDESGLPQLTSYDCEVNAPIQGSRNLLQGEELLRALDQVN
Sequence of Cytochrome P450 3A4 (Homo sapiens) (P08684 whole entry, looked up): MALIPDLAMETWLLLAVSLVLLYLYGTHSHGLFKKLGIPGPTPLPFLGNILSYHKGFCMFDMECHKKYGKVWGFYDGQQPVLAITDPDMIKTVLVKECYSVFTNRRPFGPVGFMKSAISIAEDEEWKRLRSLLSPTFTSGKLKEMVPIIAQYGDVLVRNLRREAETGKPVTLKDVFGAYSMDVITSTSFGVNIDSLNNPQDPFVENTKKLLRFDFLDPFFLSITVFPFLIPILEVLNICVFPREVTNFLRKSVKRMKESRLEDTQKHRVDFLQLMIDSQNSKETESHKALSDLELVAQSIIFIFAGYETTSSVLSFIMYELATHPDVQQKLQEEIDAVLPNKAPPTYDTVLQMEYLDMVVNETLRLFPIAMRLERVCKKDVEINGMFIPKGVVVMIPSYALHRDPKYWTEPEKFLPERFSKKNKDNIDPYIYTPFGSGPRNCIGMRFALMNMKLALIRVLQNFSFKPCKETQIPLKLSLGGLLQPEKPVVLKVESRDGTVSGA
Sequence of Cytochrome P450 3A7 (Homo sapiens) (P24462 whole entry, looked up): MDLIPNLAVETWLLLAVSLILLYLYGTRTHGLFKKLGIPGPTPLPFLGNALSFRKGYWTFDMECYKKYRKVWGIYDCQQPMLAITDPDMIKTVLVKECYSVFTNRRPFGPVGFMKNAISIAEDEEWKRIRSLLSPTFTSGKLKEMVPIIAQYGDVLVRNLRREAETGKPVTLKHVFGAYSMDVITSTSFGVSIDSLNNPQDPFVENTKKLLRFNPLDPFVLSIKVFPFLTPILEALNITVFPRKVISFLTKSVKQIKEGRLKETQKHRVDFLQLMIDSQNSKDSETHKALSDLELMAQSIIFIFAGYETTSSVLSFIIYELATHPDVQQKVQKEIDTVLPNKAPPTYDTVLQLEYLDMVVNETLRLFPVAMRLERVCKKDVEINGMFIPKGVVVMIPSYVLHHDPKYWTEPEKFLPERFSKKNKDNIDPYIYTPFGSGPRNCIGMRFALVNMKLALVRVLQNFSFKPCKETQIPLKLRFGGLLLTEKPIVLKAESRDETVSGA

CC(C)(O)c1coc(S(=O)(=O)NC(=O)Nc2c3c(cc4c2CCC4)CCC3)c1
active: [2] 36.8 µM | [8] 10.5 µM | [12] 18.3 µM
not listed: [20]
inactive: all other assays above

CC(C)=CCCC(C)=CC=O
inactive: all assays above

NC(=O)NO
inactive: [4] | [5] | [6] | [7] | [10] | [13] | [14] | [15] | [16] | [17] | [18]

COC(=O)c1c(Cl)c(Cl)c(C(=O)OC)c(Cl)c1Cl
inactive: all assays above

O=C1CCC(N2C(=O)c3ccccc3C2=O)C(=O)N1 (stereo not given)
not listed: [5] | [19]
inactive: all other assays above

O=C(O)CCN(C1(C(=O)NO)CCCC1)S(=O)(=O)c1ccc(Oc2ccc(F)cc2)cc1
active: [20] 22.8 µM
inactive: all other assays above

CCCCC(CC)COC(=O)c1ccc(C(=O)OCC(CC)CCCC)cc1 (stereo not given)
not listed: [1]
inactive: all other assays above

CC(C)CC(C)(O)C#CC(C)(O)CC(C)C (stereo not given)
active: [2] 64.7 µM | [3] 50 µM | [20] 19.4 µM
not listed: [5] | [11] | [12]
inactive: all other assays above

O=C1OC(=O)C2C3C=CC(C3)C12 (stereo not given)
not listed: [9]
inactive: all other assays above

O=C(O)c1cc(N=Nc2ccc(S(=O)(=O)Nc3ccccn3)cc2)ccc1O
not listed: [17] | [19] | [20]
inactive: all other assays above
